Results filed as inconclusive are left out. Entries that show only a call come without a potency. Calls of active or inactive are those of the source. Calls come from the whole dose curve; as a rule, active = well fitted curve in the direction sought with a large enough effect; inconclusive = small, poorly fitted or top-dose-only effect, or another doubt; inactive = no such curve, though single readings can be large; an effect the other way counts as inactive or inconclusive.
Tests used:
[1] = P-glycoprotein substrates identified in KB-8-5-11 adenocarcinoma cell line, qHTS therapeutic library screen (AID 1346987); note: nearly all actives have a fitted effect of over 65% in size; note: potency is the fitted concentration of half-maximal effect
How it was run: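 KB-8-5-11: colchicine-selected sub-line of KB-3-1 over-expressing P-gp; assay medium lacked colchicine. 72 h drug exposure at 37 degree C, CellTiter-Glo.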

[2] = NS1 protein of Zika virus - qHTS assay to identify small molecule inhibitors in human HEK 293 cells (AID 1347053); note: series mostly up to about 46 µM; nearly all actives have a fitted effect of over 55% in size
How it was run: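 HEK 293 cells, seeded 20 h at 37 C, were pretreated with compound 1 h, then infected with ZIKV MR766 (MOI = 0.5) for 24 h. NS1 was read by TR-FRET with two anti-NS1 antibodies, normalized to uninfected and infected wells.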

## COc1ccc2c(c1)CC[C@H]1[C@@H]2CC[C@]2(C)[C@@H](NCCCCCCN3C(=O)C=CC3=O)CC[C@H]12
[1]
  Potency: inactive
[2]
  Potency: inactive

## CC1CNc2c(cccc2S(=O)(=O)N[C@@H](CCCN=C(N)N)C(=O)N2CC[C@@H](C)C[C@@H]2C(=O)O)C1 (stereo partly specified)
[1]
  Potency: inactive
[2]
  Potency: inactive

## O=C(CC12CC3CC(CC(C3)C1)C2)Nc1cccc2nc(NCCNCCO)ccc12
[1]
  Potency: inactive
[2]
  Potency: inactive

## N#CC(=C1Nc2ccccc2S1)c1ccnc(OCc2ccc(CN3CCOCC3)cc2)n1
[1]
  Potency: inactive
[2]
  Potency: inactive

## O=S(=O)(O)c1ccc2cc(N=Nc3cc(S(=O)(=O)O)c4cccnc4c3O)ccc2c1
[1]
  Potency: inactive
[2]
  Potency: inactive

## O[C@@H](COc1cccc2ncccc12)CN1CCN(C2c3ccccc3[C@@H]3[C@H](c4ccccc42)C3(F)F)CC1 (stereo partly specified)
[1]
  Potency: inactive

## Oc1ccc(C=Cc2cc(O)cc(O)c2)cc1
[1]
  Potency: inactive
[2]
  Potency: inactive

## CC(C)C[C@@H](N)[C@H](O)C(=O)N[C@H](C(=O)N[C@H](C(=O)N[C@@H](CC(=O)O)C(=O)O)C(C)C)C(C)C
[1]
  Potency: inactive
[2]
  Potency: inactive

## Cc1c(C(=O)Nc2ccc(N3C[C@@H](C)O[C@@H](C)C3)nc2)cccc1-c1ccc(OC(F)(F)F)cc1
[1]
  Potency: inactive
[2]
  Potency: inactive

## CC(C)n1c(C=C[C@H](O)C[C@H](O)CC(=O)O)c(-c2ccc(F)cc2)c2ccccc21
[1]
  Potency: 11.8 µM (active)
[2]
  Potency: inactive

## CN[C@@H]1[C@@H](O)[C@@H](O[C@@H]2[C@@H](O)[C@H](O[C@H]3O[C@H](CN)[C@@H](O)[C@H](O)[C@@H]3O)[C@@H](N)C[C@@H]2NC(=O)[C@@H](O)CN)OC[C@]1(C)O
[1]
  Potency: inactive
[2]
  Potency: inactive

## c1cc(OCCN2CCCCC2)cc(-c2n[nH]c3ccc(-c4ncn[nH]4)cc23)c1
[1]
  Potency: inactive
[2]
  Potency: inactive

## C#C[C@]1(O)CC[C@H]2[C@H]3CCc4cc(OC)ccc4[C@H]3CC[C@@]21C
[1]
  Potency: inactive
[2]
  Potency: inactive

## CS(=O)(=O)c1ccc(C2=C(c3ccccc3)C(=O)OC2)cc1
[1]
  Potency: inactive
[2]
  Potency: inactive

## CCCCN(CCCC)CC(O)c1cc(Cl)cc2c1-c1ccc(Cl)cc1C2=Cc1ccc(Cl)cc1 (stereo unspecified)
[1]
  Potency: inactive
[2]
  Potency: inactive

## Cc1cnc(-c2cc(N3CCN(C(=O)CCS(C)(=O)=O)CC3)ncc2Cl)c(C)c1
[1]
  Potency: inactive
[2]
  Potency: inactive

Reference: PubChem BioAssay (NCATS)
